Compounds with a hit are over-represented: about 3.5% of the library has one in this group of screens.
TEAD-YAP inh: TEAD-YAP interaction inhibition; HEK-TIYL cells, TEAD-Gal4/YAP UAS-luciferase luminescence; hit rate 1.4% among 640,000; inhibition, % at 9.12 µM; in the data active means inhibition above about 32%;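 further: 0% = median of test compound wells and 100% = reference inhibitor wells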
FBW7 act: human FBW7 E3 ligase activation, primary screen; hit rate 0.13% among 650,000; AlphaScreen FBW7–phospho-cyclin E peptide binding, activator screen; AID 1259310; Q969H0; normalized activity (activation), % at 26.1 µM; in the data active means normalized activity above about 1.9%;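 further: purified mutant Fbw7 with reduced substrate affinity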
MITF primary: inhibitors of human MITF | AID 1259374 | AlphaScreen MITF homodimerization, bead proximity signal | O75030 | inhibition, % at 2.6 µM | hit rate 0.91% among 650,000; in the data active means inhibition above about 50%;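 further: 0% = vehicle wells with protein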
Target sequence (O75030 whole entry, looked up): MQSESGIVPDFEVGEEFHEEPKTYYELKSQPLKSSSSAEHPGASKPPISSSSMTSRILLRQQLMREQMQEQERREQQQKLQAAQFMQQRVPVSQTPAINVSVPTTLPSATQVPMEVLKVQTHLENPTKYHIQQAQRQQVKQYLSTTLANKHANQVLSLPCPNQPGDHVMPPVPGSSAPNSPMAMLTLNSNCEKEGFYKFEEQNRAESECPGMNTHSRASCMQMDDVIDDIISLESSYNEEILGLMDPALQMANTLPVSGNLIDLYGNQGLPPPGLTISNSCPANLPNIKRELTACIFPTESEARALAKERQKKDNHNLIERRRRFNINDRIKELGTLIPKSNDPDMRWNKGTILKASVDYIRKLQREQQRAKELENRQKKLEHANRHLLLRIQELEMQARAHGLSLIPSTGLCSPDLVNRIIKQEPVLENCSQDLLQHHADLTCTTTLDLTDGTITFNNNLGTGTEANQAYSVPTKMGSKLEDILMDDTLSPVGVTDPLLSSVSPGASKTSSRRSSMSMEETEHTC
GPR151 activ: activates the human receptor GPR151. PathHunter beta-arrestin GPR151 cells, luminescence. hit rate 1% among 650,000. activation, % at 11.2 µM; in the data active means activation above about 4.9%;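 further: 0% = median of compound wells and 100% = cells with positive control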
An asterisk follows results filed as active.

SMILES	TEAD-YAP inh	FBW7 act	MITF primary	GPR151 activ
Cc1cc(Nc2ccccc2)nc(N2CCN(C(=O)C(C)(C)C)CC2)n1	32*	0	-5	1
COc1cccc(-n2c(SCCC(C)C)nc3c(c2=O)C2(CCCCC2)Cc2ccccc2-3)c1	-3	0	-5	1
COc1ccc(/C=N\n2nnc3ccccc32)cc1	85*	0	3	-7
CCC1=Nc2cc(C(=O)NCCCOC)ccc2Sc2ccccc21	57*	0	2	1
CC(C)n1cnc2c(NCCN3CCOCC3)nc(Nc3cnccn3)nc21	10	1	21	1
O=C(N/N=C/c1cc([N+](=O)[O-])ccc1O)C(=O)Nc1ccccc1OC(F)(F)C(F)F	8	0	2	-1
OCCCNc1ncnc2sc(-c3ccccc3)cc12	0	0	-1	1
Cc1nn(C(=O)c2cc(-c3ccccc3)nc3ccccc23)c(C)c1Sc1ccc(Cl)cc1	4	0	18	1
Cc1ccc(C2=C/C(=C/c3ccc(Cl)cc3)C(=O)O2)cc1	15	0	0	-1
N/C(=N\OC(=O)/C=C/c1ccc(Br)cc1)c1ccccn1	39*	0	6	-2
Cc1nnc(NC(=O)Nc2ccccc2F)s1	-37	1	2	-6
CNC(=O)c1ccccc1Nc1cc(NC(=O)CCc2ccccc2)ncc1C(F)(F)F	64*	0	-3	-2
COc1cccc(C2C(C#N)=C(N)OC3=C2C(=O)CC(C)(C)C3)c1OC (stereo not drawn)	0	0	-10	-1
Cn1nnc2c(N3CCN(S(=O)(=O)c4ccccc4Cl)CC3)ncnc21	38*	0	-11	-1
O=c1[nH]c(/C=C\c2ccc(O)c(O)c2)nc(O)c1[N+](=O)[O-]	2	1	85*	-1
c1ccc(-n2cnc3c(Nc4ccc(N5CCOCC5)cc4)nc(Nc4cccnc4)nc32)cc1	41*	0	11	-1
COC(=O)c1ccc(C)c(NS(=O)(=O)c2ccc(Cl)cc2)c1	54*	0	-6	-1
CC(C)N(CCNc1nc(-c2ccc(C(=O)NC3CC3)cc2)nc2c1ncn2-c1ccccc1)C(C)C	10	0	10	1
Cc1[nH]c2c(C)cccc2c(=O)c1CN(Cc1ccccc1)Cc1ccccc1	5	0	13	-1
CC(=O)Nc1ccc(Nc2cc(C)nc(N3CCN(c4ccccn4)CC3)n2)cc1	9	0	5	-1
O=CN1CCN(Cc2coc3c(Cl)cc(Cl)cc3c2=O)CC1	5	0	33	0
O=C(NC(Cc1c[nH]c2ccccc12)C(=O)Nc1ccccc1)Oc1ccccc1 (stereo not drawn)	10	0	6	1
Cn1c(=O)[nH]c(=O)c2c1nc(NCc1ccccc1)n2Cc1ccccc1	-2	0	6	0
CCCCCCCC(=O)Nc1ccc(C(=O)Nc2ccc(O)c(C(=O)O)c2)cc1	-7	4.1*	50	0
Cc1sc(NC(=O)CC(c2ccccc2)c2ccccc2)c(C(N)=O)c1C	40*	0	1	3
SMILES	TEAD-YAP inh	FBW7 act	MITF primary	GPR151 activ
O=C(Nc1ccc(F)cc1)c1cccc(S(=O)(=O)N2CCCc3ccccc32)c1	40*	0	9	1
CCOc1ccc(CN2CCN(S(=O)(=O)CC)CC2)cc1	0	0	42	0
COc1cccc(/C=N/NC(=O)c2cncc(Br)c2)c1O	80*	0	90*	-5
CC(=O)Nc1nnc(SCc2cc(=O)c(OC(=O)c3cccc(Cl)c3)co2)s1	6	0	13	0
CCOc1ccc(NC(=O)C2C3C=CC4(O3)C2C(=O)N(Cc2ccc(OC)cc2)C4C(=O)NC2CCCCC2C)cc1 (stereo not drawn)	7	0	3	2
CCCCc1ccc(-c2nc3ccccc3c(=O)n2NCc2cccc(F)c2)cc1	-5	0	-1	1
COc1ccccc1C(=O)NN1C(=O)CCC1=O	-6	0	-7	0
CS(=O)(=O)Nc1ccc(-c2cnc3cccc(Nc4cncnc4)c3c2)cc1	-25	0	3	-2
COc1ccc(C2NC(=O)c3[nH]nc(-c4ccc(C)cc4)c32)c(OC)c1 (stereo not drawn)	44*	0	12	0
CNC(=O)c1ccccc1Nc1cc(NC(=O)C2CCc3ccccc32)ncc1C(F)(F)F (stereo not drawn)	79*	0	16	-2
C=CCn1c(SCC(=O)Nc2ccc3c(c2)OCO3)nnc1-c1cccs1	6	1	10	-1
COc1ccc(C2C(C(=O)OCCc3ccccc3)=C(C)NC3=C2C(=O)CC(c2ccccc2)C3)cc1 (stereo not drawn)	0	2	7	1
O=C1C(Cl)=C(Nc2cccc(C(F)(F)F)c2)C(=O)N1Cc1ccccc1	75*	0	-9	0
COc1ccc(OC)c(-n2c(C)cc(/C=C3/C(=N)N4C=CSC4=NC3=O)c2C)c1	28	0	-4	1
Nc1nc(N2CCOCC2)nc2c1ncn2-c1ccsc1	42*	1	5	2
CC(=O)c1c(C)[nH]c(C(=O)Nc2ccc(C)cn2)c1C	53*	0	1	-1
COc1ccc(Cl)cc1NS(=O)(=O)c1ccc(OC)c(C)c1C	42*	0	9	0
O=C(CCn1c(=S)[nH]c2ccccc2c1=O)Nc1ccc(Oc2ccccc2)cc1	6	0	1	0
COc1ccc(NC(=O)CCS(=O)(=O)Cc2ccccc2)c([N+](=O)[O-])c1	58*	0	-7	0
CCCOc1ccc(CNCCCN(CC)CC)cc1OC	-3	0	7	-1
COc1ccc(C(C)NCc2cccnc2)cc1 (stereo not drawn)	0	0	4	0
Oc1c(C(c2ccc(Cl)cc2)N2CCCCC2)ccc2cccnc12 (stereo not drawn)	71*	-2	3	-1
O=[N+]([O-])c1ccccc1C1CC(c2ccccc2)=NN1 (stereo not drawn)	40*	0	-3	1
COc1ccc(CCNc2ccnc(N3CCOCC3)n2)cc1	2	0	-10	2
COc1ccc([N+](=O)[O-])cc1-c1ccc(/C=C2/SC(=Nc3ccccc3)N(c3ccccc3)C2=O)o1	8	0	10	-1
SMILES	TEAD-YAP inh	FBW7 act	MITF primary	GPR151 activ
c1ccc(CN2CCC(Nc3nc(Nc4ccccc4)nc4c3ncn4-c3ccsc3)CC2)cc1	8	0	8	-1
Cc1ccc(S(=O)(=O)Nc2ccccc2C(=O)Nc2nc(-c3ccc(F)cc3)cs2)cc1	54*	0	0	2
O=C(CC1CCCC1)Nc1noc2ccccc12	-34	0	5	0
CC(=O)NC1=NN(C(C)=O)C(C)(c2ccc(OC(C)=O)cc2)S1 (stereo not drawn)	66*	0	9	1
COc1ccc2ccccc2c1/C=C1/C(=O)NC(=O)N(Cc2ccco2)C1=O	4	0	76*	-1
CCOC(=O)C1=C(O)/C(=C\c2ccc(Cl)cc2)N=C1C	0	0	-15	1
CC(=O)c1c(C)[nH]c2ccccc2c1=O	-6	0	-1	1
O=C(Nc1cccc(O)c1)c1cc(C2CC2)on1	84*	0	-4	-5
CCCCCCOc1ccc(C(=O)O)cc1	0	0	-27	-5
CC1=CC(=C2C(=O)c3ccccc3C2=O)C=C(C)N1C(C)C	67*	0	18	-5
Oc1c(C(Nc2ccc(F)cc2)c2ccncc2)ccc2cccnc12 (stereo not drawn)	-3	-2	61*	-1

From PubChem
